The results in this text go back to paper PMC12864922, “TDP-43 directly inhibits mRNA accumulation in neurites through modulation of mRNA stability”.

The labels stand for the following.
B1: ENSMUSG00000042529.429|Kcnj12|20:25;182:186 (ssRNA)
RNA: GGGAGUUCUACAGUCCGACGAUCGCUUCGAUAUCCGCAUGCUAAUGUCAGUGGCUUGGGUGCACACACGAGAGAGAGAGAGAGAGAGAGAGAGAGAGAGAGAGAGAGAGAGAGAGAGAGCUGCACAGGAUGAAGCAGCUGCCCUGAGCCCAUCUGGUGCUGUGCACCUGGUCCUUGUCCAGCCGAGGGCCUGGGGGCAGAAGAACACACCAUAGGGAGGCCCUUCAUACGGUGUCUGCCCUAUGUGAGGUCAUAGAAUGUUAAAUCUAUUUUAAACGGUGAAACUGGAGAAUUUUCAUGUUAUCUCUUGCGGUCGCACUAGUGUGGAAUUCUCGGGUGUCAAGG
B2: ENSMUSG00000061578.155|Ksr2 (ssRNA)
RNA: GGGAGUUCUACAGUCCGACGAUCGCUUCGAUAUCCGCAUGCUAUAUGCAUGAUGGGUUACAUGGGUGUGUGUGUGUGUGUAACUGUUUACAAUGGUCUCCCUGCCUCUCACGGGCUGUGUUCCAGGAGAAUGCACAUAGAGAGGUUCUGUGGUCUCUGCUGUCGCCUGGUGCUGAAUCCUGAGUGGUUUCCCCACUGAGGACCCUGUGACCCUGUGACCCUUGGCCCCUCCCUUAUUGUGCACACUCAGCACCCCAUCUUCCAAGCCUUUCUUCAUCCCCCACCUUCUUUUGGGAAGGGGUGGCUCUUGCGGUCGCACUAGUGUGGAAUUCUCGGGUGUCAAGG
B3: ENSMUSG00000090935.767|Synj2bp (ssRNA)
RNA: GGGAGUUCUACAGUCCGACGAUCGCUUCGAUAUCCGCAUGCUAAUUUUAAAAAUCAGUUUACUUUCAUCUUUUCUCUUUAGGCUUUCAAUAAAGACCAGAAGGACUGAUAGACAGCUAGAGAGGAUCGUGUAGGCAUCCAGAUUAGAAUGGAAGAAUCCAUUGAACAAUCUGAGAAAACUAAUCAGGUGUUGUUUUAAUCACAUUAGUUUUAAGUUAGAUACAUGCUCUUUGUAGUAUUUUGGGUUUUAUUGUGCAAAUAAGCAAUUAAAAUAUAUUUAGAAGCCAAGUAUAAUGGUACAUGUCUCUUGCGGUCGCACUAGUGUGGAAUUCUCGGGUGUCAAGG
B4: ENSMUSG00000058297.23|Spock2 (ssRNA)
RNA: GGGAGUUCUACAGUCCGACGAUCGCUUCGAUAUCCGCAUGCUACCGACGGCCAGAAAGACAGGCCAGAAGAGACCUGGACAACAGCAGGCAACUUAGCAAAUGGAUCCGGAAGUCAGUGCGGAGGACCCUGGCUCCAGUGGGGGAGGACUGGGGAGUGUGGCUUGUGUGUAUGUGUGAUAUGAGAUGUGUGUGUAUGAUGUGAGAUGUGAGUGUGUGAUGUGAGAUGUGUGUAUGUGAGAUGUGUGUGUGUGUGUGUGUGUGUGUGAUGUGAGUCACCCAAAGGUCCCUAUGUUAUUGAUUUUCUCUUGCGGUCGCACUAGUGUGGAAUUCUCGGGUGUCAAGG
B5: ENSMUSG00000058297.23|Spock2|113:117;121:134;143:154;168:174;183:192;198:223 (ssRNA)
RNA: GGGAGUUCUACAGUCCGACGAUCGCUUCGAUAUCCGCAUGCUACCGACGGCCAGAAAGACAGGCCAGAAGAGACCUGGACAACAGCAGGCAACUUAGCAAAUGGAUCCGGAAGUCAGUGCGGAGGACCCUGGCUCCAGUGGGGGAGGACUGGGGACACACGCUACACACAUACACACAUAUGAGAACACACACAUACAUGUGAGAUGUGACACACACAUGUGAGAACACACAUACUGAGAACACACACACACACACACACACACACAUGUGAGUCACCCAAAGGUCCCUAUGUUAUUGAUUUUCUCUUGCGGUCGCACUAGUGUGGAAUUCUCGGGUGUCAAGG
B6: ENSMUSG00000058297.26|Spock2|95:99;103:116;125:136;150:156;165:174;180:205 (ssRNA)
RNA: GGGAGUUCUACAGUCCGACGAUCGCUUCGAUAUCCGCAUGCUAGGCCAGAAGAGACCUGGACAACAGCAGGCAACUUAGCAAAUGGAUCCGGAAGUCAGUGCGGAGGACCCUGGCUCCAGUGGGGGAGGACUGGGGACACACGCUACACACAUACACACAUAUGAGAACACACACAUACAUGUGAGAUGUGACACACACAUGUGAGAACACACAUACUGAGAACACACACACACACACACACACACACAUGUGAGUCACCCAAAGGUCCCUAUGUUAUUGAUUUUCAAAUGCACACUUUCACACUCUUGCGGUCGCACUAGUGUGGAAUUCUCGGGUGUCAAGG
B7: ENSMUSG00000058297.26|Spock2 (ssRNA)
RNA: GGGAGUUCUACAGUCCGACGAUCGCUUCGAUAUCCGCAUGCUAGGCCAGAAGAGACCUGGACAACAGCAGGCAACUUAGCAAAUGGAUCCGGAAGUCAGUGCGGAGGACCCUGGCUCCAGUGGGGGAGGACUGGGGAGUGUGGCUUGUGUGUAUGUGUGAUAUGAGAUGUGUGUGUAUGAUGUGAGAUGUGAGUGUGUGAUGUGAGAUGUGUGUAUGUGAGAUGUGUGUGUGUGUGUGUGUGUGUGUGAUGUGAGUCACCCAAAGGUCCCUAUGUUAUUGAUUUUCAAAUGCACACUUUCACACUCUUGCGGUCGCACUAGUGUGGAAUUCUCGGGUGUCAAGG
B8: ENSMUSG00000058297.25|Spock2 (ssRNA)
RNA: GGGAGUUCUACAGUCCGACGAUCGCUUCGAUAUCCGCAUGCUAAAGACAGGCCAGAAGAGACCUGGACAACAGCAGGCAACUUAGCAAAUGGAUCCGGAAGUCAGUGCGGAGGACCCUGGCUCCAGUGGGGGAGGACUGGGGAGUGUGGCUUGUGUGUAUGUGUGAUAUGAGAUGUGUGUGUAUGAUGUGAGAUGUGAGUGUGUGAUGUGAGAUGUGUGUAUGUGAGAUGUGUGUGUGUGUGUGUGUGUGUGUGAUGUGAGUCACCCAAAGGUCCCUAUGUUAUUGAUUUUCAAAUGCACACUCUCUUGCGGUCGCACUAGUGUGGAAUUCUCGGGUGUCAAGG
B9: ENSMUSG00000058297.24|Spock2 (ssRNA)
RNA: GGGAGUUCUACAGUCCGACGAUCGCUUCGAUAUCCGCAUGCUAGCCAGAAAGACAGGCCAGAAGAGACCUGGACAACAGCAGGCAACUUAGCAAAUGGAUCCGGAAGUCAGUGCGGAGGACCCUGGCUCCAGUGGGGGAGGACUGGGGAGUGUGGCUUGUGUGUAUGUGUGAUAUGAGAUGUGUGUGUAUGAUGUGAGAUGUGAGUGUGUGAUGUGAGAUGUGUGUAUGUGAGAUGUGUGUGUGUGUGUGUGUGUGUGUGAUGUGAGUCACCCAAAGGUCCCUAUGUUAUUGAUUUUCAAAUGCUCUUGCGGUCGCACUAGUGUGGAAUUCUCGGGUGUCAAGG
B10: ENSMUSG00000058297.22|Spock2|119:123;127:140;149:160;174:180;189:198;204:229 (ssRNA)
RNA: GGGAGUUCUACAGUCCGACGAUCGCUUCGAUAUCCGCAUGCUAAGGGUGCCGACGGCCAGAAAGACAGGCCAGAAGAGACCUGGACAACAGCAGGCAACUUAGCAAAUGGAUCCGGAAGUCAGUGCGGAGGACCCUGGCUCCAGUGGGGGAGGACUGGGGACACACGCUACACACAUACACACAUAUGAGAACACACACAUACAUGUGAGAUGUGACACACACAUGUGAGAACACACAUACUGAGAACACACACACACACACACACACACACAUGUGAGUCACCCAAAGGUCCCUAUGUUAUUCUCUUGCGGUCGCACUAGUGUGGAAUUCUCGGGUGUCAAGG
B11: ENSMUSG00000061578.90|Ksr2|236:240 (ssRNA)
RNA: GGGAGUUCUACAGUCCGACGAUCGCUUCGAUAUCCGCAUGCUAUCUGAUUUUAGAGGUCCCAUUCCAAGAUGGAAGUCACCGGUUGCCGCUGAGCACACAAUUCUGAAGGACAGUAGGCAGUCCUGCAGGUCUUUUUUAGCACAGGGCCUCUCUGGGGACCAGUCCCUGGCCUUCACCCUUCUCCCAUUUUGUAAGAACACUGUUCUAACUCACCUCAUGCCCACGCUACCCUGGGCAACUGGAGAACACCAUAGCGUUUCAGCUGAUGUGACAUUUGCACACACCUUUACCAGUUCACCAUCCUCUUGCGGUCGCACUAGUGUGGAAUUCUCGGGUGUCAAGG
B12: ENSMUSG00000090935.515|Synj2bp (ssRNA)
RNA: GGGAGUUCUACAGUCCGACGAUCGCUUCGAUAUCCGCAUGCUAUGGAGGCCCAGUGUCUGCUACCCUUCUUGUAUCUGAUGGCAUGGGUAACAGCUCUGCCAUGGGCCUGCUUACUUCUAGUAUUCACCUCAGGGCUUGGAAAUUGGUUUUGAAAGGCUUUUAGACAUAGAAAGUAAAACUAAUGGCAAGGAGGAUAAAACACUGUUGUGUGUUGUAUUGUUGAUCUAAAUAAAAAAUAUCAUUGGUAGAAGUUUUACUUUGGUUGAUAAGGAUUCUGAUAACAUUUGGGUCUCCUUAGGAAACUCUUGCGGUCGCACUAGUGUGGAAUUCUCGGGUGUCAAGG
B13: ENSMUSG00000031028.314|Tub|85:89 (ssRNA)
RNA: GGGAGUUCUACAGUCCGACGAUCGCUUCGAUAUCCGCAUGCUAUUUCUAGAGGGCAGUAGGACUUCCAUGCUGGGGCUGGCCUAUCUCCUGAUGAAAGAUUACAGUGCCAUCUCCUUCCCAUAGUUCACACACUGCCCUCCCUCCCUGACUUUAUAGGGAGAAAUCUCCUGACAUUAGAGGUGAUAGAAACCAGAGCUUUAGUCUAGUCAGGCUGUUUCUCUGGGUUGACAAGUUUAAGGUUGAACAGGCUGAUUUCUGGAAUCUCAUGAGUGGAGGGGACCCUGGUGGUUAAGAGCGGAACUCUCUUGCGGUCGCACUAGUGUGGAAUUCUCGGGUGUCAAGG

The full ranking holds about 9,900 sequences; the median of “r (bound/input frequency ratio)” is about 0.7, and the highest 2% start at about 6.5. Shown is part of a subset that was picked to be rich in the highest values.

For the test, the target named is TDP-43 (Homo sapiens, UniProt Q13148 1-414). The experiment in a line: RNA Bind-n-Seq with designed 260-mer pool; 25 mM Tris-HCl, 150 mM KCl, 3 mM MgCl2, BSA (printed 500 mg/mL), 20 units/mL SUPERase IN; pH not stated; 500 nM RNA pool, 1 h, 4 C; TDP-43 5, 50, 500 nM; high values mean tight binding. The conditions noted are these: protein: recombinant; tags: SBP (GST cleaved off with PreScission; pGEX-GST-SBP). The essentials: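 Binding (R) is the ratio of each oligo's mapped-read-normalized abundance in the bound fraction to its abundance in the input. To obtain it, SBP-tagged recombinant TDP-43 (5, 50 or 500 nM) on streptavidin beads was incubated with 500 nM of an in vitro-transcribed 260-nt 3′ UTR oligo pool for 1 h at 4 °C in 25 mM Tris-HCl, 150 mM KCl, 3 mM MgCl2, BSA and SUPERase IN. The RNA retained after washing was released with biotin, then reverse transcribed, amplified by PCR and sequenced.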
Sequence of TDP-43 (Q13148 whole entry): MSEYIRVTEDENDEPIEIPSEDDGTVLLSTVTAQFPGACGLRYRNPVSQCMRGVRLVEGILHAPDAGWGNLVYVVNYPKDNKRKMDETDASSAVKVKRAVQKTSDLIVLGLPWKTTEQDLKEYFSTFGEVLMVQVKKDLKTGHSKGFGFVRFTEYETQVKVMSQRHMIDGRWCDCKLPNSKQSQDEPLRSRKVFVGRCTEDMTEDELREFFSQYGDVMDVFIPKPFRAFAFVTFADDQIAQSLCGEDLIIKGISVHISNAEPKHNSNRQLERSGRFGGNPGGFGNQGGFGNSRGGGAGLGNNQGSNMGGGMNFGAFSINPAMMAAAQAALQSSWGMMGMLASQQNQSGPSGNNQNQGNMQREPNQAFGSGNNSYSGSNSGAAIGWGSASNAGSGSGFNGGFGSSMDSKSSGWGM
For B1, the binding signal is 5.54 R (bound/input frequency ratio).

As for B2, the binding signal is 1.09 R (bound/input frequency ratio).

On to B3, for which the binding signal is 0.0267 R (bound/input frequency ratio).

With B4, the binding signal is 6.74 R (bound/input frequency ratio).

For the molecule B5, the binding signal is 4.42 R (bound/input frequency ratio).

As for B6, the binding signal was 3.09 R (bound/input frequency ratio).

With B7, the binding signal was 6.34 R (bound/input frequency ratio).

As to B8, the binding signal is 6.77 R (bound/input frequency ratio).

For the molecule B9, the binding signal is 9.99 R (bound/input frequency ratio).

Turning to B10, the binding signal was 2.11 R (bound/input frequency ratio).

With B11, the binding signal is 0.502 R (bound/input frequency ratio).

For B12, the binding signal is 0.412 R (bound/input frequency ratio).

Take B13: the binding signal was 1.56 R (bound/input frequency ratio).
